Source: PubChem
UCHL1 inh: inhibitors of human UCHL1 deubiquitinase; Ubiquitin carboxyl-terminal hydrolase isozyme L1 (Homo sapiens), P09936; purified UCHL1, Ub-rhodamine cleavage fluorescence; inhibition, % at 20 µM; hit rate 0.2% among 47,000
USP8 block: inhibitors of human USP8 deubiquitinase | Ubiquitin carboxyl-terminal hydrolase 8 (Homo sapiens), P40818 | purified USP8, Ub-rhodamine cleavage fluorescence, 30 min | inhibition, % at 20 µM | hit rate 4.2% among 47,000 | AID 1645853, 2021
USP17 inh: inhibitors of human USP17 deubiquitinase. purified USP17, Ub-rhodamine cleavage fluorescence, 3 h. hit rate 6.5% among 47,000. AID 1645855, 2021. Ubiquitin carboxyl-terminal hydrolase 17-like protein 5 (Homo sapiens), A8MUK1. inhibition, % at 50 µM
Target sequence (A8MUK1 whole entry, looked up): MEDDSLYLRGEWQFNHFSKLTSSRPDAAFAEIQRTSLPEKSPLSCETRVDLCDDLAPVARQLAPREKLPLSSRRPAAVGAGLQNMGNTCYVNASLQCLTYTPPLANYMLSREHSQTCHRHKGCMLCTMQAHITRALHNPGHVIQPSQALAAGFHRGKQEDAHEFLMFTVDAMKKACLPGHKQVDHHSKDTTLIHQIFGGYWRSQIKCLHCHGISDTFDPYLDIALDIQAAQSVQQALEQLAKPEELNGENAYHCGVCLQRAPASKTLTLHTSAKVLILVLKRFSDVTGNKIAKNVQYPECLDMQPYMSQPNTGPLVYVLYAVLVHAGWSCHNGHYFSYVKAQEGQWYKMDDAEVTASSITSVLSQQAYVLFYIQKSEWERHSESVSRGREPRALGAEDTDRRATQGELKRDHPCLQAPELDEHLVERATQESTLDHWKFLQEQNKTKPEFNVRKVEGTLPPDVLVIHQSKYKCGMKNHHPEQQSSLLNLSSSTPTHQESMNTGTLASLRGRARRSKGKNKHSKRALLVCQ
USP30 inh: inhibitors of human USP30 deubiquitinase | purified USP30, Ub-rhodamine cleavage fluorescence | hit rate 5.3% among 47,000 | Ubiquitin carboxyl-terminal hydrolase 30 (Homo sapiens), Q70CQ3 | inhibition, % at 25 µM
USP10 inh: inhibitors of human USP10 deubiquitinase; hit rate 1.1% among 47,000; inhibition, % at 20 µM; AID 1645856, 2021; purified USP10, Ub-rhodamine fluorescence, 60 min
USP7 inh: inhibitors of human USP7 deubiquitinase | purified USP7, Ub-rhodamine cleavage fluorescence | hit rate 0.3% among 47,000 | inhibition, % at 20 µM
Active calls of the source: *; i = inactive; · = no result given. In the library only some 12% were active in any assay of this set; here they are far more common. Cut-off read from the data, not from the text of the source: active = inhibition above about 30%; inactive = the rest.

SMILES | UCHL1 inh | USP8 block | USP17 inh | USP30 inh | USP10 inh | USP7 inh
COc1ccccc1OCCCCn1c(C2CC(=O)N(c3ccccc3F)C2)nc2ccccc21 (centres undefined) | 5 | 16 | 29 | 39* | 7 | 1
CC(=O)c1ccc(NC(=O)CCc2c(C)c3c(C)nn(-c4ccccc4)c3n(C)c2=O)cc1 | 0 | 1 | 38* | -8 | 18 | -2
Cc1c(-c2nnc(-c3ccccc3Cl)o2)nnn1-c1ccccc1 | 4 | 19 | 3 | 81* | 4 | 1
O=C(Nc1ccc2c(c1)N(C(=O)C1CCCC1)CC2)c1c(F)cccc1F | 3 | 18 | 32* | 24 | 3 | 3
CN1[C@@H](CCC(=O)N2CCN(c3ccccn3)CC2)CNC(=O)[C@H]2NCC[C@H]21 | -2 | 9 | 3 | 0 | 0 | 5
Cc1ccc(C)c(-n2c(C)cc(/C=C3/C(=N)N4C(c5ccc(F)cc5)=CSC4=NC3=O)c2C)c1 | -158 | -288 | -139 | i | -2 | -137
COc1ccc(OCC(=O)Nc2cc(F)c3nc(N4CCOCC4)ccc3c2)cc1 | 0 | 6 | 10 | -65 | -7 | 4
O=C(COc1ccc2c(=O)c(-c3cnn(-c4ccccc4)c3)c(C(F)(F)F)oc2c1)Nc1ccc(S(=O)(=O)N2CCCCC2)cc1 | -1 | -8 | -19 | -31 | -6 | -1
c1ccc(-c2cc(-c3csc(-c4ccc5c(c4)OCCO5)n3)on2)cc1 | 2 | -23 | 51* | 35* | 2 | 10
Cc1ccc(-n2nc(C)c3c2NC(=O)CC3C(=O)c2cc3ccccc3o2)cc1C (centres undefined) | 3 | 5 | 74* | -10 | 10 | -1
Cc1nccnc1CCC1COCCN1C(=O)c1ccc2n[nH]nc2c1 (centres undefined) | 1 | 29 | 5 | 31* | 4 | 6
Cc1ccc(Nc2c(-c3cccnc3)nc3cc(C)ccn23)cc1 | 3 | -30 | -9 | 32* | 3 | -5
Cc1cc(=O)n(CC(=O)Nc2ccc(F)cc2)c(N2CCCC2)n1 | 1 | 10 | 3 | 13 | 2 | -5
O=C(C1CCCN1S(=O)(=O)c1ccc(Cl)cc1)N1CCN(c2ccccn2)CC1 (centres undefined) | 1 | -5 | -3 | 1 | 0 | -1
Cc1ccc2c(=O)c3c([nH]c2c1C)CCN(CC(=O)NCc1ccccc1)C3 | -24 | -6 | 72* | 40* | -6 | -22
COc1ccccc1NC(=O)N1CCCC1c1c(C)noc1C (centres undefined) | 1 | 3 | 6 | 0 | 0 | 2
O=C1NCC2(C/C=C/CCOc3ccccc31)CCN(C(=O)c1ccnc(N3CCCC3)c1)CC2 | 0 | 7 | 95* | 88* | 4 | 10
Cc1c(CN2C[C@@H](O)[C@H](NC(=O)c3cscn3)C2)cnn1C | 0 | -5 | 2 | 10 | -3 | 5
Cc1ccc(NC(=O)c2cc(-c3ccccn3)nc3ccc(C)cc23)cc1 | -5 | -12 | -2 | -69 | -2 | 3
COc1ccc(C(=O)COC(=O)C(NC(=O)c2ccc(C(C)(C)C)cc2)C(C)C)cc1 (centres undefined) | 1 | 1 | 1 | -15 | 4 | 10
CCN1CCSc2ccc(C(=O)Nc3cccc(C(F)(F)F)c3)cc21 | 3 | 24 | 20 | 3 | 7 | 0
COC1C(O)=C2C(=O)O/C(C)=C/C=C/C=C/C=C/CC(c3ccccc3)NC(=O)/C=C/C=C/C=C\C=C\C2(C)C1O (centres undefined) | 19 | -47 | 43* | -51 | 0 | 2
COc1ccc2c(C(O)CN3CCN(c4ccc(F)cc4)CC3)c[nH]c2c1 (centres undefined) | -4 | -53 | -20 | -40 | -6 | -14
CCOC(=O)c1csc(-c2cn(C(C)C)c(=O)n(Cc3ccccc3)c2=O)n1 | 0 | 0 | 30 | -4 | 0 | -1
O=C(c1nc(-c2cccc3[nH]ccc23)no1)N1CCCCC1 | -1 | 0 | -8 | -14 | 2 | -9
O=[N+]([O-])c1ccc(C(c2ccc[nH]2)c2ccc[nH]2)cc1 | 2 | -22 | 37* | -55 | -6 | -2
